Molecules are shown by their SMILES. Out of some 52,000 compounds screened, about 1,700 (3.3%) were called active. Cut-off read from the data, not from the text of the source: active = survival mostly below about 52% (no sharp cut-off); inactive = mostly above about 56%. What follows is part of a selection rich in actives, with near analogues and random picks from the rest.

In the assay the test system is Wild type. As to the kind of experiment: growth inhibition of S. aureus wild type versus tarO mutant, primary screen, teichoic acid synthesis inhibitors, RN4220, OD600 (AID 463173). The conditions noted are these: S. aureus RN4220 wild type/DeltatarO growth, OD600, 18 h, active compounds read low, screened at 18.75 µg/mL (by protocol).
As to `CCc1ccc(-c2nn(CC(=O)NC3CCCCC3)c3c2cnc2ccc(F)cc23)cc1`, the survival is 68% (inactive).
The figure for `COc1ccc(OC)c(NC(=O)CSC2=Nc3ccccc3C3=NC(CCC(=O)NCCc4ccccc4)C(=O)N23)c1` (stereo unspecified) is 73% (inactive); for `CCCCCn1c(CCCNC(=O)c2cccc(C)c2)nc2ccccc21` it is 50% (inactive); for `Cc1cc(C)c2sc(N3CCN(C(=O)c4ccc(N(C)C)cc4)CC3)nc2c1` it is 136% (inactive).
The same measure for `CCOC(=O)c1c(NC(=O)COc2cccc(C)c2C)sc2c1CCC(CC)C2` (stereo unspecified): 78% (inactive).
For `CC1CCC(Nc2nc3c(-c4ccc(Cl)cc4)nnn3c3ccccc23)CC1` (stereo unspecified), the survival was 25% (inactive).
The same measure for `CC(Sc1nc(-c2ccccc2)c(C#N)c(=O)[nH]1)C(=O)Nc1ccc(F)cc1` (stereo unspecified): 91% (inactive); for `O=C(c1cccs1)c1cn(CCOc2ccc(Cl)cc2)c2ccccc12`: 80% (inactive); for `O=C(NCc1ccccc1)c1cc(Sc2cccc(Cl)c2)nc2ccccc12`: 78% (inactive).
The same measure for `Cc1ccccc1OCC(O)Cn1c(=N)n(CCN2CCCCC2)c2ccccc21` (stereo unspecified): 76% (inactive).
The figure for `Cc1cc(C)cc(NC(=O)c2cc(S(=O)(=O)NCCC3=CCCCC3)ccc2F)c1` is 80% (inactive); for `O=C(Nc1cccs1)Nc1cc(C(F)(F)F)ccc1Cl` it is 26% (inactive); for `COc1ccccc1NC(=O)CCn1nc(-c2ccccc2)c2ccccc2c1=O` it is 4% (active).
In the case of `CCOc1ccc(-c2cc(NC(=O)Nc3ccccc3C(F)(F)F)c(C(=O)OC)s2)cc1`, the survival was 72% (inactive).
The figure for `COc1ccc(C2C=C(c3ccc(F)cc3)Nc3nc(-c4ccc(Cl)cc4)nn32)cc1` (stereo unspecified) is 105% (inactive); for `CSc1oc(-c2ccc(F)cc2)nc1S(=O)(=O)c1ccc(Br)cc1` it is 54% (inactive).
The figure for `COc1ccc(CNC(=O)Cn2nc(N3CCN(c4ccccc4)CC3)ccc2=O)c(OC)c1` is -4% (active); for `CC1Cn2cc(C(=O)Nc3cccc(C(F)(F)F)c3)c(=O)c3c(Cl)ccc(c32)O1` (stereo unspecified) it is 89% (inactive).
The figure for `COc1cc(Cl)c(C)cc1NC(=O)c1cc2ccc3cccnc3c2[nH]1` is 73% (inactive); for `COc1ccc(Cl)cc1NC(=O)CCC(=O)N1CCOc2ccccc21` it is 83% (inactive); for `CCCc1ccc(OCc2ccc(C(=O)Nc3ccccc3C(=O)OC)o2)cc1` it is 3% (active).
As to `COc1cc2c(c(OC)c1)C(c1cccc(F)c1F)CC(=O)N2` (stereo unspecified), the survival is 82% (inactive).
The same measure for `Oc1ccc(-c2nc(-c3ccccc3)c(-c3ccc(Br)cc3)[nH]2)cc1`: -2% (active); for `CCOc1ccc(C(C)N)cc1` (stereo unspecified): 102% (inactive).
The same measure for `COc1ccc(-c2cc(C(=O)N3CCN(c4ccccc4)CC3)no2)cc1`: 16% (active); for `Nc1nc2n(n1)C(c1cccs1)CC(c1ccc(Cl)cc1Cl)N2` (stereo unspecified): 106% (inactive); for `COc1ccc(N2CCN(C(=O)c3cc4c(s3)-c3ccccc3OC4)CC2)cc1`: 116% (inactive).
Take `COc1ccc(Cc2nc3ccccc3n2Cc2ccccc2C)cc1`: the survival was 1% (active).
The same measure for `CCOC(=O)c1ccc2c(c1)[C@@H]1C=CC[C@@H]1[C@H](c1cccc(OC)c1OC)N2`: 0% (active); for `Cc1ccc(CCNC(=O)c2ccc(CSCc3ccccc3Cl)o2)cc1`: 72% (inactive).
The same measure for `COc1ccc(C(=O)N(CC(=O)NC2CCCC2)C2CCCCC2)cc1OC`: 106% (inactive); for `CCOC(=O)c1[nH]c2ccccc2c1N=CN(C)C`: 104% (inactive); for `O=C(NCCCO)c1cc2sc3ccccc3c2s1`: 103% (inactive).
Consider `COc1ccc(-c2nc3cc(C(C)C)ccc3o2)cc1NC(=O)c1ccc(C)c(Cl)c1`, for which the survival is 5% (active).
The figure for `Cc1ccc(-n2ncc3c(NCC(C)C)ncnc32)c(C)c1` is 10% (active); for `Cc1cc(NNC(=O)c2ccccc2)nc(NNC(=O)c2ccccc2)n1` it is 103% (inactive).
The same measure for `Cc1ccc(OC(C)C(=O)NCC2(N3CCOCC3)CCCCC2)cc1C` (stereo unspecified): 86% (inactive).
The figure for `CCc1cccc(NC(=O)CSc2ncc3c(n2)-c2ccc(Cl)cc2N(Cc2ccccc2)S3(=O)=O)c1` is 101% (inactive); for `O=C(NCCc1ccccc1Cl)c1cc2ccccn2n1` it is 140% (inactive); for `CCN(C(=O)CSc1nnc(-c2cc(OC)c(OC)c(OC)c2)o1)c1ccccc1` it is 87% (inactive).
As to `COCCCn1c(SCC(=O)NCc2ccccc2)nc2c(sc3ccccc32)c1=O`, the survival is 72% (inactive).
The same measure for `COc1cccc(OCc2nc3ccccc3n2CCOc2cccc(C)c2)c1`: 73% (inactive); for `COc1ccc(NC(=O)C2CCN(C(=O)c3sc4nc[nH]c(=O)c4c3C)CC2)c(OC)c1`: 81% (inactive).
The same measure for `CCCc1ccc(-c2ccc(C(=O)Oc3ccc(Br)cc3)cc2)nc1`: 140% (inactive); for `Cc1ccc(Cn2c(C)c3cnn(CC(=O)N4CCN(c5cc(C)ccc5C)CC4)c(=O)c3c2C)cc1`: 65% (inactive); for `COc1ccccc1CNC(=O)c1cnc2sc(N3CCOCC3)nn2c1=O`: 153% (inactive).
The same measure for `Cc1ccccc1C(=O)Nc1ccc(C(=O)OCc2cc(=O)n3nc(C(C)C)sc3n2)cc1`: 65% (inactive).
Consider `COc1ccc(S(=O)(=O)N2CCC(n3c(C)nc4cccnc43)CC2)cc1Cl`, for which the survival was 131% (inactive).
The same measure for `CC(OC(=O)c1cc2sccc2n1C)C(=O)NCC1CCCO1` (stereo unspecified): 107% (inactive).
The figure for `CCOc1ccc(OCC)c(S(=O)(=O)N2CCC(C)CC2)c1` is 102% (inactive); for `CCOC(=O)c1c(-c2ccc(C)cc2)csc1NC(=O)c1nc(SCC)ncc1Cl` it is 78% (inactive).
With `CCN(CC)S(=O)(=O)c1cc(-c2onc(C)c2C)ccc1OC`, the survival is 87% (inactive).
As for `COc1ccc(-c2c3c(=O)n(C)c(=O)n(C)c3c3n2-c2ccccc2NC3c2ccco2)cc1` (stereo unspecified), the survival was 57% (inactive).
The figure for `CC(=O)Nc1nonc1-c1nc2ccccc2n1Cc1ccccc1Br` is 97% (inactive); for `CCOc1ccccc1CNC(=O)Cn1c(-c2ccccc2)cc(C(C)=O)c1C` it is 67% (inactive).
The same measure for `COC(=O)c1cc2oc(C)cc2n1Cc1c(C)cc(C)cc1C`: 33% (inactive); for `COc1cccc(-c2cc(C(=O)Nc3cnn(Cc4ccc(Cl)cc4Cl)c3)no2)c1`: 112% (inactive).
The same measure for `CCOC(=O)c1c(NC(=O)c2ccccc2C)sc2c1CCCC2`: -8% (active).
Consider `CC(=O)Nc1c(C)nn(-c2ccccc2)c1N1CCC(C(=O)NCc2ccc(Cl)cc2)CC1`, for which the survival was 81% (inactive).
The figure for `O=C(NCCSCc1c(F)cccc1Cl)C1CCN(S(=O)(=O)Cc2ccccc2)CC1` is 87% (inactive); for `CCOC(=O)c1c(NC(=O)C2c3ccccc3Oc3ccccc32)sc2c1CCC(CC)C2` (stereo unspecified) it is 65% (inactive).
For the compound `CC1CCCCN1c1nc(-c2ccc(C(C)(C)C)cc2)nc2ccccc12` (stereo unspecified), the survival was 1% (active).
The same measure for `CCOc1ccccc1Nc1cc(-c2ccccc2)nc(C)n1`: 78% (inactive); for `COc1ccccc1C(=O)Nc1ccc2nc(N3CCC(C)CC3)cc(C)c2c1`: 0% (active); for `CC(=O)N1c2ccccc2CC1C(=O)N1CCN(c2ccccc2F)CC1` (stereo unspecified): 71% (inactive).
The same measure for `Cc1ccc2nsnc2c1S(=O)(=O)NC(C)(C)C`: 96% (inactive).

The record behind these values is PubChem BioAssay AID463173 (ICCB-Longwood Screening Facility, Harvard Medical School, 2010).
